The text below walks through data of PMC5540273 (PLoS ONE, 2017).

Like-named read-outs stand apart in the source and are kept apart here.

Among the test systems are PAK6; PAK7; PDGFRA; PDGFRB; PDPK1; PFTAIRE2.
Holding throughout (details): n = 1
The subject of the next test is T1, PCTK1.
T1 construct: gene CDK16

Another test relates to T2, PCTK2.
T2 construct: gene CDK17

Another test concerns T3, PCTK3.
T3 construct: gene CDK18

Another test relates to T4, PFTK1.
T4 construct: gene CDK14

Where [1] appears, read: concentration: 1 μM, replicates: in singlicate.
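Also: KINOMEscan kinase panel screen.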

Regarding `Cc1ccc(NC(=O)Nc2cccc(C(F)(F)F)c2)cc1` [GSK955403], the “%Inh” value amounted to 36% with PAK6 (1 µM); 1% with PAK7 (1 µM); 0% in the test with PCTK1 (1 µM); 2% in the test on PCTK2 (1 µM); 0% in the test on PCTK3 (1 µM); 0% in the test with PDGFRA (1 µM). Also, the “%Inh” value came to 45% in the test with PDGFRB (1 µM), 14% in the test on PDPK1 (1 µM), 1% with PFTAIRE2 (1 µM) and 5% in the test with PFTK1 (1 µM).

As for `O=C(Nc1n[nH]c2cc(-c3cccc(F)c3F)ccc12)C1CC1` [SB-733894], the “%Inh” value amounted to 0% with PAK6 (setting [1]); 1% in the test on PAK7 (setting [1]); 0% in the test with PCTK1 (setting [1]); 8% in the test with PCTK2 (setting [1]); 5% in the test on PCTK3 (setting [1]); 23% in the test on PDGFRA (setting [1]). Moreover, the “%Inh” value with PDGFRB (setting [1]) came to 51%; in the test with PDPK1 (setting [1]), 19%; in the test on PFTAIRE2 (setting [1]), 0%; in the test with PFTK1 (setting [1]), 0%.

Turning to `Cc1cc(-c2ccc3c(c2)CC[C@@H](N[C@@H](C)c2ccccc2)C3)cnc1N.Cl` [GW412617], the “%Inh” value came to 5% in the test with PAK6 (setting [1]); 15% in the test on PAK7 (setting [1]); 6% with PCTK1 (setting [1]); 0% with PCTK2 (setting [1]); 0% in the test on PCTK3 (setting [1]); 0% with PDGFRA (setting [1]). Moreover, the “%Inh” value in the test with PDGFRB (setting [1]) was 75%; with PDPK1 (setting [1]), 22%; in the test with PFTAIRE2 (setting [1]) it was 6%; with PFTK1 (setting [1]), 0%.

As for `CN1C(=O)C(Nc2ccc(Cl)c(C(=O)O)c2)=C(c2ccc(Cl)cc2)C1=O` [SB-404290], the “%Inh” value stood at 0% in the test with PAK6 (setting [1]); 10% with PAK7 (setting [1]); 0% in the test on PCTK1 (setting [1]); 6% in the test with PCTK2 (setting [1]); 0% in the test on PCTK3 (setting [1]); 27% in the test on PDGFRA (setting [1]). The “%Inh” value with PDGFRB (setting [1]) was 0%; in the test on PDPK1 (setting [1]), 0%; with PFTAIRE2 (setting [1]), 11%; in the test on PFTK1 (setting [1]), 0%.

As to `Cl.Oc1ccc(-c2nc(-c3ccccc3)[nH]c2-c2ccncc2)cc1` [SB-428218], the “%Inh” value amounted to 0% in the test with PAK6 (setting [1]); 0% in the test with PAK7 (setting [1]); 4% in the test with PCTK1 (setting [1]); 0% in the test on PCTK2 (setting [1]); 20% in the test with PCTK3 (setting [1]); 0% in the test with PDGFRA (setting [1]). For the same compound, the “%Inh” value is given as 13% in the test on PDGFRB (setting [1]), 0% with PDPK1 (setting [1]), 0% in the test on PFTAIRE2 (setting [1]) and 21% with PFTK1 (setting [1]).

For `CCCc1ccc(S(=O)(=O)NC2CCN(c3ccnc(Nc4ccc(F)cc4)n3)C2)cc1` (stereo not drawn) [GSK1379715], the “%Inh” value in the test on PAK6 (setting [1]) worked out at 0%; with PAK7 (setting [1]) it was 0%; in the test on PCTK1 (setting [1]) it was 0%; in the test with PCTK2 (setting [1]), 0%; in the test on PCTK3 (setting [1]), 19%; with PDGFRA (setting [1]) it was 0%. Further, the “%Inh” value is reported as 16% in the test with PDGFRB (setting [1]), 82% in the test on PDPK1 (setting [1]), 0% with PFTAIRE2 (setting [1]) and 1% in the test with PFTK1 (setting [1]).

`O=C(Nc1n[nH]c2nc(-c3nccs3)c(Br)cc12)C1CC1` [SB-742251]: the “%Inh” value with PAK6 (setting [1]) is recorded as 0%; in the test on PAK7 (setting [1]), 0%; in the test with PCTK1 (setting [1]), 45%; in the test on PCTK2 (setting [1]) it was 18%; with PCTK3 (setting [1]), 26%; with PDGFRA (setting [1]), 0%. Besides, the “%Inh” value in the test on PDGFRB (setting [1]) is given as 14%; in the test on PDPK1 (setting [1]), 0%; with PFTAIRE2 (setting [1]), 4%; in the test on PFTK1 (setting [1]) it was 14%.

Turning to `Cc1cccc(-c2nc(C)cc(Nc3ccncc3)n2)n1` [GSK257997], the “%Inh” value with PAK6 (setting [1]) came out at 0%; in the test on PAK7 (setting [1]), 0%; in the test with PCTK1 (setting [1]), 9%; with PCTK2 (setting [1]), 0%; in the test with PCTK3 (setting [1]), 15%; with PDGFRA (setting [1]), 0%. Also, the “%Inh” value with PDGFRB (setting [1]) was determined as 11%; in the test on PDPK1 (setting [1]), 0%; in the test on PFTAIRE2 (setting [1]) it was 14%; in the test on PFTK1 (setting [1]), 24%.

Turning to `Cc1ccccc1-n1cnc2c(N)ncnc21` [SKF-97510], the “%Inh” value in the test on PAK6 (setting [1]) was 12%; with PAK7 (setting [1]) it was 0%; in the test on PCTK1 (setting [1]), 0%; in the test with PCTK2 (setting [1]), 0%; in the test with PCTK3 (setting [1]) it was 0%; in the test with PDGFRA (setting [1]), 0%. The “%Inh” value in the test on PDGFRB (setting [1]) is 0%; in the test on PDPK1 (setting [1]) it was 6%; with PFTAIRE2 (setting [1]) it was 0%; in the test with PFTK1 (setting [1]) it was 0%.

With `O=C(Nc1ccc2c(c1)OCO2)NC1CCN(c2ccnc(Nc3ccc(F)cc3)n2)C1` (stereo not drawn) [GSK1379724], the “%Inh” value with PAK6 (setting [1]) worked out at 22%; with PAK7 (setting [1]), 0%; in the test on PCTK1 (setting [1]), 3%; with PCTK2 (setting [1]), 0%; in the test on PCTK3 (setting [1]), 3%; with PDGFRA (setting [1]) it was 0%. Also, the “%Inh” value stood at 31% with PDGFRB (setting [1]), 0% with PDPK1 (setting [1]), 8% in the test with PFTAIRE2 (setting [1]) and 8% in the test on PFTK1 (setting [1]).

`CC(C)(C)c1ccc(C(=O)Nc2cn3cc(-c4cccnc4)ccc3n2)cc1`: the “%Inh” value with PAK6 (setting [1]) came to 15%; in the test with PAK7 (setting [1]) it was 10%; in the test on PCTK1 (setting [1]) it was 0%; in the test on PCTK2 (setting [1]), 13%; with PCTK3 (setting [1]) it was 19%; in the test with PDGFRA (setting [1]) it was 57%. Moreover, the “%Inh” value in the test on PDGFRB (setting [1]) was found to be 95.4%; with PDPK1 (setting [1]) it was 2%; with PFTAIRE2 (setting [1]), 2%; in the test with PFTK1 (setting [1]), 22%.

On to `CN(C)CCN(C)C(=O)c1cc(-c2ccncc2)c(-c2ccc(Cl)c(O)c2)o1.Cl.Cl` [SB-710397], for which the “%Inh” value in the test with PAK6 (setting [1]) was 0%; with PAK7 (setting [1]), 0%; with PCTK1 (setting [1]), 4%; in the test on PCTK2 (setting [1]), 0%; in the test with PCTK3 (setting [1]), 0%; in the test on PDGFRA (setting [1]) it was 0%. The “%Inh” value with PDGFRB (setting [1]) worked out at 22%; in the test on PDPK1 (setting [1]), 0%; with PFTAIRE2 (setting [1]), 0%; in the test with PFTK1 (setting [1]), 0%.

As for `Cc1nnc(-c2ccc3occ(-c4ccc(S(C)=O)cc4)c3c2)[nH]1` (stereo not drawn), the “%Inh” value in the test with PAK6 (setting [1]) turned out to be 13%; in the test on PAK7 (setting [1]) it was 5%; with PCTK1 (setting [1]) it was 8%; in the test on PCTK2 (setting [1]), 0%; in the test with PCTK3 (setting [1]), 0%; with PDGFRA (setting [1]), 36%. Further, the “%Inh” value turned out to be 0% with PDGFRB (setting [1]), 0% in the test with PDPK1 (setting [1]), 24% with PFTAIRE2 (setting [1]) and 6% in the test with PFTK1 (setting [1]).

As for `Cn1ccc2ncnc(Oc3cccc(C(=O)Nc4ccccc4)c3)c21`, the “%Inh” value with PAK6 (setting [1]) is 0%; in the test on PAK7 (setting [1]), 0%; in the test on PCTK1 (setting [1]), 0%; in the test with PCTK2 (setting [1]), 2%; in the test on PCTK3 (setting [1]) it was 0%; in the test with PDGFRA (setting [1]) it was 12%. Also, the “%Inh” value was determined as 39% with PDGFRB (setting [1]), 0% in the test on PDPK1 (setting [1]), 0% in the test with PFTAIRE2 (setting [1]) and 7% in the test on PFTK1 (setting [1]).

As to `COc1ccccc1CNC(=O)c1cc(C(=O)c2ccccc2C)c[nH]1` [GSK364507], the “%Inh” value in the test on PAK6 (setting [1]) is on record as 0%; with PAK7 (setting [1]) it was 0%; with PCTK1 (setting [1]) it was 4%; in the test on PCTK2 (setting [1]), 0%; in the test with PCTK3 (setting [1]) it was 27%; in the test on PDGFRA (setting [1]), 0%. Also, the “%Inh” value in the test with PDGFRB (setting [1]) is recorded as 52%; in the test on PDPK1 (setting [1]), 0%; in the test with PFTAIRE2 (setting [1]), 0%; with PFTK1 (setting [1]) it was 22%.

As to `Cn1ccc2ncnc(Oc3ccc(Nc4nc5ccccc5[nH]4)cc3)c21`, the “%Inh” value in the test on PAK6 (setting [1]) stood at 9%; in the test with PAK7 (setting [1]), 0%; with PCTK1 (setting [1]), 0%; in the test with PCTK2 (setting [1]), 0%; with PCTK3 (setting [1]) it was 12%; in the test with PDGFRA (setting [1]), 8%. The “%Inh” value in the test on PDGFRB (setting [1]) is listed as 0%; in the test on PDPK1 (setting [1]), 19%; in the test on PFTAIRE2 (setting [1]) it was 7%; in the test with PFTK1 (setting [1]) it was 0%.

Take `CC1=C(C(=O)Nc2cc3cn[nH]c3cc2F)C(c2ccc(C(F)(F)F)cc2)CC(=O)N1` (stereo not drawn) [GSK429286]: the “%Inh” value in the test on PAK6 (setting [1]) is given as 0%; in the test on PAK7 (setting [1]), 0%; in the test on PCTK1 (setting [1]), 3%; with PCTK2 (setting [1]), 0%; in the test with PCTK3 (setting [1]), 5%; in the test with PDGFRA (setting [1]), 0%. In addition, the “%Inh” value is 18% in the test with PDGFRB (setting [1]), 0% with PDPK1 (setting [1]), 0% in the test on PFTAIRE2 (setting [1]) and 12% in the test on PFTK1 (setting [1]).

Consider `O=C(Nc1n[nH]c2nc(-c3nccs3)c(Br)cc12)C1CCCC1` [SB-742609], for which the “%Inh” value in the test with PAK6 (setting [1]) stood at 0%; with PAK7 (setting [1]), 0%; with PCTK1 (setting [1]), 48%; with PCTK2 (setting [1]) it was 47%; in the test on PCTK3 (setting [1]), 50%; with PDGFRA (setting [1]), 0%. The “%Inh” value with PDGFRB (setting [1]) turned out to be 27%; in the test on PDPK1 (setting [1]) it was 0%; in the test with PFTAIRE2 (setting [1]), 7%; with PFTK1 (setting [1]), 26%.
